Source: PubChem (Broad Institute)
C diff growth: C. difficile growth inhibition | growth activity, negative = inhibition, % at 16 µg/mL (by protocol) | 86,000 compounds, 0.25% hits | Clostridium difficile clinical isolate growth, OD600, 24 h; hits give low values;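 active means mean growth activity at or below -80% and every replicate also at or below -80%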;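 further: 0% = DMSO wells and -100% = levofloxacin 16 µg/mL wells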
An asterisk follows results filed as active; ! = a repeat was not active. The full list was thinned out, with hits kept by preference.

SMILES | C diff growth
COc1ccc2c3c(n(C)c2c1)[C@H](CO)N(C(=O)Cc1ccccn1)CC31CN(CC2CCOCC2)C1 | 12
O=C(C[C@@H]1CC[C@@H]2[C@H](COC[C@H](O)CN2C(=O)Nc2cc(Cl)cc(Cl)c2)O1)N1CCOCC1 | -101*!
N#Cc1cccc(-c2ccc(C3[C@@H]4CN(C(=O)Nc5ccc(C(F)(F)F)cc5)C[C@H]3N4)cc2)c1 (stereo partly specified) | -94*
Cc1noc(C)c1NC(=O)N[C@@H]1C=C[C@H](CC(=O)NCc2ccc(Cl)c(Cl)c2)O[C@@H]1CO | 9
O=C(C[C@@H]1CC[C@@H]2[C@H](COC[C@@H](O)CN2C(=O)Nc2cc(Cl)cc(Cl)c2)O1)N1CCOCC1 | 63
O=C(c1cccc(F)c1)N1CCCCN2[C@H](CO)[C@@H](c3ccc(-c4ccc(F)cc4)cc3)[C@@H]2C1 | 19
CN(C)CC(=O)N[C@H]1CC[C@H](CC(=O)O)O[C@@H]1CO | 2
C[C@H]1CN([C@@H](C)CO)C(=O)c2cccc(NC(=O)Nc3ccc(C(F)(F)F)cc3)c2O[C@@H]1CN(C)Cc1ccc(C(F)(F)F)cc1 | 27
O=C(Nc1ccc(C(F)(F)F)cc1)N1C[C@@H]2N[C@H](C1)C2c1ccc(-c2cccnc2)cc1 (stereo partly specified) | -102*!
C[C@H](CO)N1C[C@H](C)[C@H](CN(C)Cc2ccc(-c3ccccc3)cc2)Oc2c(NC(=O)Nc3ccccc3)cccc2C1=O | 6
O=C(C[C@H]1CC[C@@H]2[C@H](COC[C@@H](O)CN2C(=O)Nc2cccc(Cl)c2)O1)N1CCCCC1 | 60
O=C(NC1CCCC1)N1CC2(C1)[C@H](c1ccccc1)[C@H](CO)N2S(=O)(=O)Cc1ccccc1 | -3
C[C@@H]1CN([C@@H](C)CO)C(=O)c2cc(NC(=O)NC3CCCCC3)ccc2O[C@@H](C)CCCCO[C@@H]1CN(C)Cc1ccc(C(F)(F)F)cc1 | -41
O=C(C[C@H]1CC[C@H]2[C@@H](COC[C@H](O)CN2Cc2ccc(Cl)cc2)O1)NCc1cccc(F)c1 | 11
COC(=O)C[C@H]1CC[C@H]2[C@H](COc3ccc(NC(=O)Nc4ccc(C)cc4)cc3C(=O)N2C)O1 | 1
COc1ccc(CN(C)C[C@@H]2Oc3c(NC(=O)Nc4ccc(C(F)(F)F)cc4)cccc3C(=O)N([C@H](C)CO)C[C@H]2C)cc1 | 2
COc1ccc(CN(C)C[C@@H]2Oc3ccc(NC(=O)CCCCCC(=O)Nc4ccccc4N)cc3CC(=O)N([C@H](C)CO)C[C@@H]2C)cc1 | 2
C[C@@H]1CN([C@H](C)CO)C(=O)c2cccc(NC(=O)Nc3ccc(C(F)(F)F)cc3)c2O[C@H]1CN(C)Cc1ccccc1 | 11
O=C(C[C@@H]1CC[C@H]2[C@@H](COC[C@@H](O)CN2C(=O)Nc2ccc(C(F)(F)F)cc2)O1)NCC1CC1 | -18
COc1cccc(CN2CC3(CCN(C(C)=O)CC3)c3c(n(C)c4cc(OC)ccc34)[C@@H]2CO)c1 | 11
C[C@@H]1CN([C@@H](C)CO)C(=O)c2cccc(NC(=O)Nc3ccc(F)cc3)c2O[C@@H]1CN(C)Cc1ccc(C(F)(F)F)cc1 | -92*
CCNC(=O)C[C@@H]1CC[C@H]2[C@@H](COC[C@@H](O)CN2C(=O)Nc2ccc(C(F)(F)F)cc2)O1 | -100*
C[C@@H]1CCCCO[C@@H](CN(C)S(C)(=O)=O)[C@@H](C)CN([C@@H](C)CO)C(=O)c2cc(N(C)C)ccc2O1 | -3
COCc1cn([C@@H]2C[C@@H]3O[C@@H](CO)CC[C@@H]3O[C@@H]2CCc2ccc(-c3ccc(OC)cc3)cc2)nn1 | -8
Cc1ccccc1-c1ccc([C@@H]2[C@H](CO)N3CCCCN(C(=O)Nc4ccc(F)cc4)C[C@@H]23)cc1 | -99*
SMILES | C diff growth
CCNC(=O)C[C@H]1CC[C@@H]2[C@H](COC[C@@H](O)CN2C(=O)Nc2ccc(C(F)(F)F)cc2)O1 | 62
CC(C)CC#Cc1ccc([C@@H]2[C@H](CO)N3CCCCN(C(=O)Nc4ccccc4)C[C@@H]23)cc1 | -98*
C[C@@H]1CN([C@@H](C)CO)C(=O)c2cccc(NC(=O)Nc3ccccc3)c2O[C@@H]1CN(C)Cc1ccc(C(F)(F)F)cc1 | -97*
CC(=O)N1CC2(C1)[C@H](c1ccc(-c3ccc(C#N)cc3)cc1)[C@H](CO)N2CCC(F)(F)F | 0
C[C@H](CO)N1C[C@H](C)[C@H](CN(C)Cc2cccc(C(F)(F)F)c2)Oc2ncc(-c3ccc(F)cc3)cc2C1=O | 41
CC(C)CC#Cc1ccc([C@H]2[C@@H](CO)N3CCCCN(C(=O)Nc4ccccc4)C[C@@H]23)cc1 | -13
CO[C@H]1CN(C)C(=O)c2cc(NC(=O)NC3CCCC3)ccc2OC[C@H](C)N(CC2CC2)C[C@H]1C | 9
COc1ccc(NC(=O)Nc2cccc3c2O[C@H](CN(C)Cc2ccc(C(F)(F)F)cc2)[C@@H](C)CN([C@H](C)CO)C3=O)cc1 | 5
